Screening data (PubChem BioAssay)
Many of the other results were omitted from the sample, so hits are more common in it than they were.
Pf Dd2 inh = qHTS Primary assay for Inhibitors of Plasmodium falciparum Dd2 growth in vitro | Potency, µM (highest dose often 28.9 µM), inactives show at the top dose activity, negative = inhibition, most hits filed as inhibitors | P. falciparum Dd2 growth, SYBR Green, 72 h | hit rate 4.3% among 120,000; active means well fitted inhibition curve with a large enough effect;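 further: plate controls were DMSO vehicle for no effect and reference drug for full effect; nearly all actives have a fitted effect of over 65% in size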
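Readout: SYBR Green fluorescence, 485 nm excitation, 535 nm emission, after ~16 h lysis at 37C. Before that, Dd2-infected red cells (2.5% hematocrit) grew 72 h with compound, 29 uM top final concentration.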
* hit, by the source's call; i = inactive; [ ] = another dose, or the depositor's remark. Potency means the concentration at half of the fitted maximal effect.

SMILES	Pf Dd2 inh
COc1ccc(OC)c(NC(=O)Cn2cc(C(=O)c3ccc(Cl)cc3)c(=O)c3cc(OC)ccc32)c1	8.91µM*
CO[C@H]1C(=O)N(C2CCN(S(=O)(=O)c3ccccc3)CC2)[C@H]1c1ccncc1	21.2%
CNC(=O)CCn1ncc2cc(OCc3ccccc3-c3ccc(OC)cc3C)ccc21	5.62µM*
CCOC(=O)c1cccc(Nc2nc(C(=O)OCC)nc3ccccc23)c1	7.94µM*
CC(C)N1CCN(C2CCOC3(CCN(C(=O)Nc4ccccc4)CC3)C2)CC1 (stereo not given)	14.9%
CCOCc1nc(C2CCCNC2)no1 (stereo not given)	37.1%
COc1cccc(CC(=O)N2CCC3(CC2)CC(N(Cc2ccccc2)C2CC2)CCO3)c1 (stereo not given)	-16.7%
CN1C(=O)c2ccc(NC(=O)Cn3nc4c(cc3=O)CCCC4)cc2C1=O	-9.2%
Cc1ccccc1OCC(=O)Nc1ccc(-c2nc3ccccc3o2)cc1	i
O=C(C1CCOCC1)N1CC(CO)C2(CCNCC2)C1 (stereo not given)	17.0%
COc1ccc(-c2nc3c(c(-c4ccccc4)n2)CN(C(C)=O)CC3)cc1	i
Cc1ccc(-n2nc(-c3c(C)nc4scc(CC(=O)NC(C)c5ccccc5)n4c3=O)cc2C)cc1 (stereo not given)	-1.5%
COc1ccccc1CCNC(=O)Cc1c(C)c2c(cc(C)c3c(C)c(C)oc32)oc1=O	8.2%
COCc1cc(C[C@@H]2CC[C@H](O)[C@@H](CNC(=O)c3ccccc3)O2)no1	-20.7%[44.1 µM]
CN(C)c1cc(N2CCCC(NC(=O)CCc3ccccc3)C2)ncn1 (stereo not given)	36.2%[5.79 µM]
CC1=C[C@@H](CO)[C@H](C(C)C)C[C@H]1Cc1nnc(-c2ccc(N(C)C)cc2)o1	2µM*
Cc1c(Cl)cccc1NC(=O)C(C)n1c(=O)cc(-c2ccccc2)c2c(C)nn(C)c21 (stereo not given)	i
Cc1ccc2c(c1)N1C(=O)OC[C@@H]1CCNC2	23.0%[44.1 µM]
CCOCCN1C(=O)COC[C@@H]1[C@H](O)c1ccc(NC(=O)COc2ccccc2)cc1	-25.5%[44.1 µM]
CC(C)NC(=O)N[C@H]1CCN2C(=O)c3cc(/C=C/c4ccccc4)ccc3NC(=O)[C@H]12	i
CCc1nnc2ccc(NCc3ccccc3)nn12	6.31µM*
CCCN1CCC2(CCN(C(=O)COC)CC2)Oc2ccccc21	-18.1%[44.1 µM]
CNC(=O)[C@@H]1C[C@@H](NC(=O)c2ccc3n[nH]nc3c2)CN1C(=O)CSC	-16.2%
CN(C)C(=O)c1ccc(-c2cccc(-c3ccn(CC4CC4)n3)c2)o1	-23.0%
CC(=O)N1C[C@@H](CN(C)C)[C@H](NS(=O)(=O)c2cccc(C#N)c2)C1	7.1%
SMILES	Pf Dd2 inh
CC1(C(=O)NCC2CC2)CCc2cnc(NCc3ccccc3)nc21 (stereo not given)	-11.9%[44.1 µM]
Cc1ccc(C(=O)N2CCC3(CC2)CC(N(Cc2ccccc2)C2CC2)CCO3)s1 (stereo not given)	1.58µM*
COC[C@@H]1CN(C(=O)c2ccc(F)c(F)c2)C[C@H]1C(N)=O	3.3%
CCC(=O)N1CCC(n2c(C)cnc2-c2ccncc2)CC1	9.8%
COc1cccc2c1ccn2CCNC(=O)Cn1nc2c(cc1=O)CCCC2	-1.7%
Cc1ccc(-c2nc3ccccc3[nH]2)cc1NC(=O)COc1cccc(C)c1C	7.08µM*
CN(C)C(=O)c1cccnc1OC1CCN(C(=O)c2ccc(F)cc2)C1 (stereo not given)	3.5%
O=C1NCCCc2[nH]c(-c3cnn(-c4cccc(F)c4)c3)nc21	-25.7%
Cc1ccc(COC(=O)c2[nH]c3c(c2C)C(=O)CC(c2ccc(Cl)cc2)C3)cc1 (stereo not given)	-6.3%
Cc1ccccc1CC(=O)N1CC[C@@H]2CN(S(C)(=O)=O)[C@@H]2C1	42.8%
Cc1ccc(Nc2ncncc2-c2nc(-c3ccccc3)no2)cc1F	i
O=C(NCCC1CCN(C(=O)Nc2ccccc2F)CC1)c1ccccn1	-5.6%
O=c1c2nc(OCc3ccc4c(c3)OCO4)ccc2ncn1-c1ccccc1	i
CC(C)c1nc(-c2ccc(OC3CCNC3)cc2)no1 (stereo not given)	i[5.79 µM]
O=C(Cn1cccc1-c1nc(-c2ccc3c(c2)OCO3)no1)NCc1ccc(F)cc1F	12.1%
CC(C)c1ccc(CC(=O)N2CCCc3ncc(C(=O)Nc4cccc(C(F)(F)F)c4)cc32)cc1	i
COc1ccc(NC(=O)O[C@@H]2CO[C@H]3[C@@H]2OC[C@@H]3Nc2nccc(-c3cccc(C#N)c3)n2)cc1	-19.7%
CCCCS(=O)(=O)N1C[C@@H](COC)[C@H](C(N)=O)C1	-5.9%
CNC(=O)C1(N2CCC[C@H]2C(=O)N(C)CCN(C)C)CCOCC1	22.2%[44.1 µM]
